Coupling enz: coupling enzyme interference in Giardia aldolase counter-screen; coupling enzyme system counterscreen, AmpLite Red fluorescence; activity change, negative = inhibition, % at 58.2 µM, hits read low; actives 0.67% (n = 290,000); AID 2472; in the data active = activity change below about -30%
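Fluorescence at 525 nm excitation and 598 nm emission measured inhibition of the coupled detection system without aldolase. Compounds (at 57.5 uM final) were preincubated 10 min at room temperature with coupling enzyme reagent before a 20 min substrate/AmpLite Red step.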
Tau fluor cs: counter-screen for tau fibril formation inhibitors; tau K18 P301L Alexa594 fluorescence, heparin fibrillization; Potency, µM (titrated, usually from 57.7 µM), for the others: at the highest dose activity change, negative = decrease; actives 0.93% (n = 280,000); AID 1463; note: potency is the fitted concentration of half-maximal effect; nearly all actives have a fitted effect of over 55% in size
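Human K18 P301L tau (15 uM unlabeled plus 0.24 uM Alexa 594-labeled, final) in 100 mM sodium acetate pH 7 was mixed with compound and 20 uM heparin and incubated 6 hr at 37 C.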
JMJD2E inh: JMJD2E (human) inhibition. actives 1.6% (n = 230,000). Potency, µM (doses to about 57.1 µM), without a hit: at the highest dose activity change, negative = inhibition, actives largely listed as inhibitors. B2RXH2. JMJD2E catalytic domain, FDH-coupled NADH fluorescence (FDH is formaldehyde dehydrogenase);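 note: potency is the fitted concentration of half-maximal effect; 0% = wells with enzyme and -100% = buffer wells without enzyme; nearly all actives have a fitted effect of over 50% in size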
Target sequence (B2RXH2 1-337 limits assumed): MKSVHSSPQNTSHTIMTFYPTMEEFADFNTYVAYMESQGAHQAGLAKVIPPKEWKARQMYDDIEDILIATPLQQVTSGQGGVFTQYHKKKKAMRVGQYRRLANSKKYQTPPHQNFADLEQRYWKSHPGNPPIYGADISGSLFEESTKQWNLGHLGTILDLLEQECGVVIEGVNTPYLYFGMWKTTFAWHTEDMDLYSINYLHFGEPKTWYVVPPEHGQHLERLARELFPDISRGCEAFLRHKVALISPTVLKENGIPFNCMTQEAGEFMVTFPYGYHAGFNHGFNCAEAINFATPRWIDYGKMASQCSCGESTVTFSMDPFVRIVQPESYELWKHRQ
Tau ThT inhib: inhibitors of human tau fibril formation, thioflavin T binding | P10636 | recombinant tau K18 P301L, heparin-induced fibrillization, ThT fluorescence | Potency, µM (highest dose often 57.4 µM), for the others: at the top dose activity, negative = inhibition, most hits filed as inhibitors | actives 2.1% (n = 270,000) | AID 1460; note: potency is the fitted concentration of half-maximal effect; nearly all actives have a fitted effect of over 55% in size
Target sequence (P10636 561-689 P618L limits assumed): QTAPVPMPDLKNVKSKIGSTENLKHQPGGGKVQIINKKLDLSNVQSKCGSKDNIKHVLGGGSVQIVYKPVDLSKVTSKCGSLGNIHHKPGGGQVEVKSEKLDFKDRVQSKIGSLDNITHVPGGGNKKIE
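Fibril formation assay: tau K18 P301L at 15 uM with trace Alexa 594 label, heparin inducer 20 uM, pH 7 sodium acetate buffer, 37 C for 6 hr; endpoint ThT signal.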
Sfp inh: Sfp phosphopantetheinyl transferase inhibition; Q9F4F7; Biochemical Sfp PPTase activity, qHTS; Potency, µM, for inactives: largest response in the series, negative = inhibition, most hits filed as inhibitors; actives 3.5% (n = 310,000); AID 1490;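 note: the enzyme is Sfp with the accession as filed and its product quenches rhodamine fluorescence; potency is the fitted concentration of half-maximal effect; 0% = enzyme reaction without inhibitor and -100% = no enzyme wells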
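Fluorescence-quenching assay: 15 nM Sfp-PPTase preincubated 15 min at room temperature with compound, then 5 uM rhodamine-CoA and 12.5 uM BHQ-2-labelled YbbR peptide added. Fluorescence (ex 525/em 598 nm) read at start and after 30 min; difference gives rate.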
Tau FP inhib: tau fibrillization inhibition (FP); actives 0.39% (n = 280,000); Potency, µM (titrated, usually from 57.7 µM), inactives show at the highest dose activity, negative = inhibition, most hits filed as inhibitors; P10636; K18 P301L tau heparin fibrillization, Alexa594 FP, 6 h; note: potency is the fitted concentration of half-maximal effect; nearly all actives have a fitted effect of over 55% in size
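K18 P301L tau (15 uM unlabeled/0.24 uM Alexa 594-labeled, final) + compound + heparin 20 uM final; 100 mM NaOAc pH 7; 6 hr 37 C; ThT 30 uM final added, 1 hr RT; FP ex 555/em 632 nm.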
The depositor's hits bear a star; ? = inconclusive; . = not tested or not shown; ! = not confirmed by another sample; [ ] = remark or other dose. Most compounds without a hit are left out; they make up all but 5.3% or so of the library. Unless noted, calls come from the whole dose curve; as a rule, active = well fitted curve in the direction sought with a large enough effect; inconclusive = small, poorly fitted or top-dose-only effect, or another doubt; inactive = no such curve, though single readings can be large; an effect the other way counts as inactive or inconclusive. Unless noted, % is set by controls: 0 for no effect and ±100 for the full control effect.

SMILES | Coupling enz | Tau fluor cs | JMJD2E inh | Tau ThT inhib | Sfp inh | Tau FP inhib
CC(C)CCC1CC(CSC(=N)N)OC1=O (centres undefined) | 2 | -1% | 2% | -7% | -16% | -12%
N#Cc1c(N)n[nH]c1-c1cc2c([nH]1)CCCC2 | -1 | ? | ? | ? | 1% | 12%
CCCC(=O)Nc1nnc(S(=O)(=O)N(C)Cc2ccc(Cl)cc2)s1 | . | -9% | . | -5% | . | -3%
COc1ccc(O)c(/C=N/NC(=O)c2cc(=O)[nH]c3ccccc23)c1 | 1 | -21% | 7.1µM* | -8% | 11% | ?
Cc1cccc(OCC(=O)Nc2nc3ccc([N+](=O)[O-])cc3s2)c1C | -1 | -19% | 8% | -15% | 11% | -1%
O=C1NC(=NCc2ccccc2)S/C1=C/c1ccc(O)cc1 | 6 | -12% | -1% | -11% | 25µM* | -1%
Cc1c(CCC(=O)O)c(=O)oc2c(C)c3occ(-c4ccc(Br)cc4)c3cc12 | -8 | . | . | . | -21% | .
Cc1csc(NC(=O)C2CCCC2)n1 | 0 | -6% | -2% | -9% | 79µM* | 13%
O=C(CN1C(=O)NC(Cc2c[nH]c3ccccc23)C1=O)Nc1cccc(S(=O)(=O)N2CCCCCC2)c1 (centres undefined) | -9 | 14µM*[quencher] | 12% | -4% | 15% | -10%
O=c1c2ccccc2sn1-c1ccccc1 | 5 | -30% | 25µM* | 11µM* | 0.5µM* | ?
O=C(N/N=C/c1c[nH]c2ccccc12)c1sc2ccccc2c1Cl | -3 | 8.9µM*[quencher] | -29% | ? | -2% | -3%
N#CC1=C(S)N=C(N)C(c2nc(-c3ccccc3)cs2)C12CCCCC2 (centres undefined) | 0 | -25% | -6% | ? | 0% | ?
C=CCN(c1ccccc1OC)S(=O)(=O)c1cccc(C(=O)OCC(=O)c2c[nH]c3ccccc23)c1 | -6 | ? | 1% | 5% | 4% | 16µM*
Nc1ccc(Nc2nc(-c3ccncc3)cs2)cc1 | 1 | ? | 0% | ? | -4% | 7%
CN1CCN(C(=O)c2ccc3c(=O)n(Cc4ccco4)c(=S)[nH]c3c2)CC1 | 1 | -11% | -2% | -15% | -5% | -3%
Cc1cnc(C(=O)Nc2ccc(F)cc2)cn1 | -1 | 2% | -1% | 4% | 10% | -7%
CCN1C(=O)c2ccccc2S(=O)c2ccc(C(=O)N3CCN(c4cc(Cl)ccc4C)CC3)cc21 (centres undefined) | . | -13% | . | -17% | . | 3%
Cc1[nH]n(-c2ccccc2)c(=O)c1N=Nc1cccc(Cl)c1 | -8 | . | . | . | 17% | .
Cn1c(=O)oc2cc(S(=O)(=O)N3CCCC(C(=O)NCCc4ccc(Cl)cc4)C3)ccc21 (centres undefined) | . | -10% | . | 5% | . | -12%
COc1ccc(/C=N/Nc2nnc(Cc3ccc(OC)c(OC)c3)c(=O)[nH]2)cc1 | 3 | -3% | 23% | -3% | -13% | -5%
O=C(CCSc1ccccc1)N1CCCC1 | 0 | -8% | 5% | -9% | 17% | -2%
O=C(O)/C=C\c1ccc(O)c(O)c1 | -2 | . | 11µM* | . | 35µM* | .
Cc1cc(C)c2oc(C(=O)Nc3nc4ccc(Cl)cc4s3)cc(=O)c2c1 | . | -19% | . | ? | . | 0%
O=C1CSC(=S)N1/N=C/c1c(F)cccc1F | -1 | . | . | . | ? | .
CCN(Cc1ccccc1)S(=O)(=O)c1ccc(C(=O)N(CCCN(C)C)c2nc3ccc(F)cc3s2)cc1 | . | . | . | . | 89µM* | .
SMILES | Coupling enz | Tau fluor cs | JMJD2E inh | Tau ThT inhib | Sfp inh | Tau FP inhib
C/C(=N/Nc1ccccc1[N+](=O)[O-])c1ccc([N+](=O)[O-])cc1 | 0 | . | . | . | 6% | .
CCSC1=C(C#N)C(c2cccc(O)c2)CC(=O)N1 (centres undefined) | 7 | -3% | -5% | -4% | -6% | -4%
O=C1S/C(=C/c2ccc(N3CCOCC3)o2)C(=O)N1Cc1c(F)cccc1Cl | -16 | -25% | -22% | ? | 4.5µM* | 11%
COc1cc(NC(=O)COCc2cc(-c3ccc4c(c3)OCO4)on2)c(OC)cc1Cl | . | -18% | . | -18% | . | 7%
CC(=O)C1=C(C)Nc2cc(C(F)(F)F)ccc2S1 | 1 | -11% | -21% | ? | 56µM* | -3%
S=C(NCCC(c1ccccc1)c1ccccc1)Nc1ccc(Cl)cc1 | 0 | 8.9µM*[quencher] | -10% | 15% | 20% | 14µM*
CN(C(=O)c1ccoc1)c1ccccc1I | 7 | . | . | . | -1% | .
N#C/C(=C\c1ccc(O)c([N+](=O)[O-])c1)c1nc2ccccc2s1 | 8 | ? | -17% | 2.2µM* | -25% | -1%
COc1cc(/C=N/N=C(N)N)ccc1OCc1ccc(Cl)cc1 | -1 | ? | -10% | 8% | 16µM* | 8%
CN(C)/C=C1/C(=O)N(c2ccc([N+](=O)[O-])cc2)N=C1c1ccccc1 | 6 | ? | ? | 22µM* | -2% | -11%
Cc1nn(-c2ccccn2)c2c1C(=O)C(Br)CC2 (centres undefined) | -64* | ? | -25% | 2.8µM* | 4µM* | 3.2µM*
CCC12CN3CC(CC)(CN(C1)C3c1c(O)ccc3ccccc13)C2=O (centres undefined) | -36* | -18% | 13µM* | ? | -19% | -9%
N#C/C(=C\c1cc(Br)c(O)c(Br)c1)c1nc2ccccc2c(=O)[nH]1 | . | ? | . | ? | . | -3%
CC(=O)Nc1cc([N+](=O)[O-])ccc1N1CCOCC1 | 0 | -2% | -2% | -5% | 3% | 7%
O=C(NC1(C(F)(F)F)NC(=O)N(Cc2ccco2)C1=O)c1cccs1 (centres undefined) | 1 | 3% | -8% | -13% | 35µM* | 1%
O=C1CC(c2ccco2)CC(O)=C1C=Nc1cc(Cl)ccc1O (centres undefined) | 2 | -28% | 28µM* | ? | -24% | -3%
Cn1cccc1/C=C1\CCC/C(=C\c2cccn2C)C1=O | -5 | ? | -16% | 5µM* | -23% | 8%
